PubChem BioAssay AID1851 (National Center for Advancing Translational Sciences (NCATS), 2009)
Among all 16,000 compounds or so, about 4,000 (25%) were called active. Roughly 26% stayed inconclusive and do not appear here. The list is a sample of the results. A number with no mark means an inactive call. Calls come from the whole dose curve; as a rule, active = well fitted curve in the direction sought with a large enough effect; inconclusive = small, poorly fitted or top-dose-only effect, or effect the other way; inactive = no such curve, though single readings can be large or run the other way.

biological target: Cytochrome P450 2C9 (Homo sapiens) (UniProt P11712); assay: Cytochrome panel assay with activity outcomes; details: recombinant CYP, pro-luciferin dealkylation, luminescence, p450-cyp2c9; series mostly up to 57.1 µM
% is set by controls: 0 for no effect and ±100 for the full control effect.

Sequence of Cytochrome P450 2C9 (Homo sapiens) (P11712 whole entry, looked up): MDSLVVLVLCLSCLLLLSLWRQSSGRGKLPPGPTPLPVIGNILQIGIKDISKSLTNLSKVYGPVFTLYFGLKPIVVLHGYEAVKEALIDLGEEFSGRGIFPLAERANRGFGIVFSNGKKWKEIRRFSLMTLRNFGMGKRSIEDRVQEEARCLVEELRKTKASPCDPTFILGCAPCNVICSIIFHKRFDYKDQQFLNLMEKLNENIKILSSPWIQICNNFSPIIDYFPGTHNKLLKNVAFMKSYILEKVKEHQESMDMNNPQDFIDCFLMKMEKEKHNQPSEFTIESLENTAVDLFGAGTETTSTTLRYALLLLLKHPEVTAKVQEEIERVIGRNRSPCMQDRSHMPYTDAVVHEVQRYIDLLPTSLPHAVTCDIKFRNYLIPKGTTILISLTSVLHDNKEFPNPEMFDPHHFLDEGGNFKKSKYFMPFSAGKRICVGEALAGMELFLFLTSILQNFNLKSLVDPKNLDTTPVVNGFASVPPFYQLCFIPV

| Structure (SMILES) | AC50 | activity, negative = inhibition |
| --- | --- | --- |
| CN(C)c1ccc(-c2nccc(NCCN3CCOCC3)n2)cc1 |  | 5.77% [at 2.29 µM] |
| COCC(=O)N1CCC[C@@]2(CCN(Cc3ccc(C#N)cc3)C2)C1 | inactive |  |
| COc1ccccc1-c1nccc(-n2ccnc2)n1 |  | 6.88% [at 2.29 µM] |
| COc1ccc(C(=O)N2CCC[C@@]3(CCN(c4cccc(-c5ccccc5)c4)C3)C2)cc1 | inactive |  |
| CCS(=O)(=O)NCCc1cc2ccc(C)cc2[nH]c1=O | inactive |  |
| CO[C@@H]1COC(=O)[C@@H](CCSC)NC(=O)C/C=C\[C@@H](C)COC(=O)[C@H](C)NC(=O)C/C=C\[C@H]1C |  | 10% [at 11.4 µM] |
| O=C(NCc1ccccc1Cl)c1ccc2c(=O)n(CCCN3CCCC3=O)c(=S)[nH]c2c1 | 8.91 µM (active) |  |
| CC(=O)[C@@H]1CC[C@@H]2[C@@H]3C[C@H](C)C4=CC(=O)CC[C@@]4(C)[C@H]3[C@H](O)C[C@]21C | 0.398 µM (active) |  |
| O=C(N/N=C\c1cn(-c2ccccc2)nc1-c1ccccc1)c1ccc(Br)o1 | 1.58 µM (active) |  |
| NS(=O)(=O)c1ccc(N=Nc2nc3[nH]c(=O)[nH]c(=O)c3[nH]2)cc1 |  | 0.503% [at 11.4 µM] |
| CC(C)C(=O)C(C)(C)CCc1ccccn1 |  | 13.3% [at 11.4 µM] |
| CCCOc1ccc(C(=O)NNC(=S)NC(=O)c2cc(-c3ccccc3)nc3ccccc23)cc1 | 2.51 µM (active) |  |
| Cc1noc(NS(=O)(=O)c2ccc(N/C=C/C(=O)c3ccc4c(c3)OCO4)cc2)c1C | 12.6 µM (active) |  |
| CC1=C(C)/C(=N\OC(=O)/C=C/c2ccccc2)C=CC1=O | inactive |  |
| N/C(=N\OC(=O)c1cc(-c2ccccc2)nc2ccccc12)c1ccc(Cl)cc1 | 3.98 µM (active) |  |
| Cc1ccc2nc(N/N=C/c3ccccc3C#N)nc(-c3ccccc3)c2c1 | 7.08 µM (active) |  |
| O=C(O)CCNc1ncnc2nc[nH]c12 |  | 23.7% [at 11.4 µM] |
| Oc1cc2c(cc1O)[C@H](c1ccccc1)CNCC2 | inactive |  |
| COc1ccc(C)cc1NC(=O)CCC(=O)Nc1nnc(C(F)(F)F)s1 | 1.26 µM (active) |  |
| CCCOc1ccc(N2C(=O)CC(S/C(N)=N/N=C(\C)c3cccs3)C2=O)cc1 (centres undefined) | 4.47 µM (active) |  |
| CS(=O)(=O)N1CCC2(CC1)CN(c1ncccn1)C2 | inactive |  |
| CSc1c(-c2ccccc2)nc2ccc(Cl)cc2c1C(=O)O | 0.794 µM (active) |  |
| S=C1NCN2CCN(CC2)CNC(=S)C(=S)NCN2CCN(CC2)CNC1=S |  | -2.75% [at 11.4 µM] |
| CC(=O)c1cccc(NC(=O)Oc2ccccc2)c1 | inactive |  |

| Structure (SMILES) | AC50 | activity, negative = inhibition |
| --- | --- | --- |
| COc1cc(NS(=O)(=O)c2ccc(N)cc2)ncn1 |  | -4.22% [at 25.6 µM] |
| Clc1ccccc1-c1cc(NCCN2CCOCC2)ncn1 |  | 16.8% [at 2.29 µM] |
| Cc1c2c(nc3c(C(=O)NC4CCCC4)cnn13)CCCC2 | inactive |  |
| Cc1nnc(-c2cnn(-c3ccccc3)c2N)n1Cc1ccncc1 | 14.1 µM (active) |  |
| CNC(=O)c1nnn(Cc2ccccc2)c1NC(=O)C(F)(F)F | 12.6 µM (active) |  |
| c1ccc(NCCSc2nc3ccccc3s2)cc1 |  | -12.4% [at 11.4 µM] |
| Cn1c(=O)c2[nH]c(-c3ccc(S(=O)(=O)O)cc3)nc2n(C)c1=O | inactive |  |
| C=CC[C@@H](C(=O)O)c1ccccc1 |  | -1.11% [at 11.4 µM] |
| CCn1c(SCC(=O)N2CCOCC2)nc2oc3c(Cl)cc(Cl)cc3c(=O)c2c1=O | 3.98 µM (active) |  |
| CN1CCC2(CC1)C1CN(C)CC=C1C(C#N)=C(N)C2(C#N)C#N (centres undefined) | inactive |  |
| O=C(COc1ccc(/C=N/NC(=O)c2ccccc2)cc1)Nc1ccc([N+](=O)[O-])cc1 | inactive |  |
| CC1(C)N=C(N)N=C(N)N1c1cccc(OCc2cccc([N+](=O)[O-])c2)c1 |  | -1.87% [at 11.4 µM] |
| C[N+](C)(C)CCOC(N)=O | inactive |  |
| Cn1cc(-c2nc3cncnc3n(Cc3ccccc3Cl)c2=O)c2ccccc21 | inactive |  |
| COc1ccc(Oc2ncc3nc(C)c(=O)n(C)c3n2)cc1 | inactive |  |
| CCCCCc1nc2c(C#N)c(-c3ccc(Cl)cc3)ccn2n1 | 3.55 µM (active) |  |
| COc1ccc(C(CNC(=O)c2cc(=O)[nH]c3ccccc23)N2CCCC2)cc1 (centres undefined) | inactive |  |
| COc1ccc(CNc2ncnc3ccc(-c4ccccc4OC)cc23)c(OC)c1 | 0.398 µM (active) |  |
| COc1ccc(-c2cc(C(F)F)nc(-n3nc(C)cc3C)n2)cc1 | 28.2 µM (active) |  |
| O=CN1CCN(C[C@H](O)CN2CCCCC2)CC1 |  | -3.16% [at 11.4 µM] |
| Cc1cccc(NC(=S)c2nc3ccccc3s2)c1 | inactive |  |
| CC(/C=N/NC(=O)Cc1cccs1)=C\c1ccco1 | 7.94 µM (active) |  |
| O=C(O)[C@@H](O)[C@@H](O)[C@@H](O[C@H]1O[C@@H](CO)[C@@H](O)[C@@H](O)[C@@H]1O)[C@@H](O)CO | inactive |  |
| O=C(Nc1cccc(F)c1)N1CCCC2(CCN(C(=O)c3cc(C(F)(F)F)cc(C(F)(F)F)c3)CC2)C1 | inactive |  |

| Structure (SMILES) | AC50 | activity, negative = inhibition |
| --- | --- | --- |
| CC1=C(CC(=O)O)c2cc(F)ccc2/C1=C\c1ccc(S(C)(=O)=O)cc1 | inactive |  |
| O=[N+]([O-])c1cc(/C=N/N2CCN(C3c4ccccc4-c4ccccc43)CC2)ccc1Cl | inactive |  |
| c1cncc(-c2cc(-n3ccnc3)ncn2)c1 |  | 12.2% [at 2.29 µM] |
| Cc1ccc(NC(=O)Cn2nc([N+](=O)[O-])c(Br)c2C)cc1C | 14.1 µM (active) |  |
| COc1cccc(NC(=S)N(CCc2nc3cc(C)c(C)cc3[nH]2)Cc2cccnc2)c1 | 5.01 µM (active) |  |
| COCCNc1cc(-c2c(C)noc2C)ncn1 |  | 6.99% [at 2.29 µM] |
| C#C[C@@]1(OC(C)=O)CC[C@@H]2[C@@H]3CCC4=C[C@@H](OC(C)=O)CC[C@H]4[C@H]3CC[C@]21C | 15.8 µM (active) |  |
| CNC(=O)Oc1ccc2c(c1)[C@@]1(C)CCN(C)[C@@H]1N2C | inactive |  |
| Cc1[nH]c2ccccc2c1/C=C/c1cc[n+](C)cc1 | inactive |  |
| CC(=O)NCCNc1ncnc2ccc(-c3ccccc3C#N)cc12 |  | -2.36% [at 2.29 µM] |
| CC1(C)O[C@H]2[C@@H](c3[nH]nc4c(=O)[nH]c(=O)[nH]c34)OC[C@H]2O1 |  | 5.4% [at 11.4 µM] |
| O=S(=O)(c1ccccc1)N1CCC2(CCCN(c3cccc(-c4ccccc4)c3)C2)CC1 | inactive |  |
| CCOc1cccc(NC(=O)CSc2nc(C)c3c(c2C#N)CCCC3)c1 | inactive |  |
| O=C(O)CSc1ccn(Cc2ccccc2)c1 |  | -1.85% [at 11.4 µM] |
| CSc1ccc2c(c1)[C@H](N1CCN(C)CC1)Cc1ccccc1S2 | inactive |  |
| C[n+]1cc2c3c(ccc2c2ccc4cc5c(cc4c21)OCO5)OCO3 | inactive |  |
| CCCC[C@@H]1C[C@H]1C(NC(=O)c1cccs1)c1ccccc1C(F)(F)F (some centres undefined) | 1 µM (active) |  |
| CN(C)C(=O)c1ccc(-c2ccc3ncnc(NCCN4CCOCC4)c3c2)cc1 |  | 1.81% [at 2.29 µM] |
| O=C(NN=C1C2CC3CC(C2)CC1C3)c1ccncc1 | inactive |  |
| Cc1nn(-c2ccccc2)c2c1C(=O)N(Cc1ccccc1)C(=O)C(C)(C)C2 | 17.8 µM (active) |  |
| O=C(CCCc1ccccc1)N1CCN(c2ccc([N+](=O)[O-])cc2)CC1 | inactive |  |
| CC1(C)O[C@H]2C[C@@H]3[C@H]4CCC5=CC(=O)CC[C@@]5(C)[C@]4(F)[C@@H](O)C[C@@]3(C)[C@@]2(C(=O)CCl)O1 | inactive |  |
| CC(=O)Nc1c(I)c(C(=O)N[C@H]2[C@@H](O)[C@H](O)[C@H](CO)O[C@@H]2O)c(I)c(N(C)C(C)=O)c1I | inactive |  |
| CN1c2ccccc2C(C)(C)C12C=Nc1c(cc(N3CCOCC3)c3ccccc13)O2 (centres undefined) | 1.58 µM (active) |  |

| Structure (SMILES) | AC50 | activity, negative = inhibition |
| --- | --- | --- |
| COC(=O)c1ccc(C#CC(NP(=O)(c2ccccc2)c2ccccc2)c2ccccc2)cc1 (centres undefined) | 10 µM (active) |  |
| O=C1/C(=C\c2ccc(Br)o2)SC(=Nc2ccccc2)N1c1ccccc1 | 0.398 µM (active) |  |
| CC(=O)N[C@@H](Cc1c[nH]c2ccccc12)C(=O)OCc1cc(C(F)(F)F)cc(C(F)(F)F)c1 | inactive |  |
| COc1ncc2nc(-c3cc(F)cc(F)c3)c(=O)n(C[C@H]3CCCO3)c2n1 | inactive |  |
| O=c1c(-c2ccccc2)nc2cnc(Oc3cccc(Cl)c3)nc2n1C1CC1 | 0.251 µM (active) |  |
| O=C(Nc1ccccc1)C(Cc1ccccc1)NC(=O)C12CC3CC(CC(C3)C1)C2 (centres undefined) | inactive |  |
| CCCc1nnc(SCC(=O)N2C(C)CCCC2C)n1CCCOC (centres undefined) | inactive |  |
| O=C(Nc1cccc(-c2cn3cccnc3n2)c1)c1ccco1 | 12.6 µM (active) |  |
| CCOC(=O)c1c2ccc(OCC(=O)N/N=C/c3ccc(Cl)cc3)cc2n2ccccc12 | 6.31 µM (active) |  |
| COc1ccc(-c2nc3cnc(N4CCN(C)CC4)nc3n(Cc3cccs3)c2=O)cc1 | inactive |  |
| CCCCOC(=O)c1ccc(O)cc1 | inactive |  |
| O=C(Nc1ccccc1)N1CCCC2(CCN(C(=O)c3csnn3)CC2)C1 | inactive |  |
| CC(=O)Nc1ccc(N2CCCCC2)cc1 | inactive |  |
| Nc1nc(SCC(=O)Nc2ccccc2Sc2ccc(Cl)cc2)n[nH]1 | 1 µM (active) |  |
| Cn1c(OCc2ccc3c(c2)OCO3)nc2c1c(=O)n(Cc1ccc(Cl)c(Cl)c1)c(=O)n2C | 2.51 µM (active) |  |
| CCOC(=O)CC1NC(=O)c2ccccc21 (centres undefined) | inactive |  |
| Cc1[nH]c2ccccc2c1CCNC(=O)c1ccc2c(c1[N+](=O)[O-])C(=O)c1ccccc1C2=O | inactive |  |
| N[C@@H]1CONC1=O | inactive |  |
| Cc1noc(C)c1-c1ccc2ncnc(N3CCC(C(=O)O)CC3)c2c1 |  | 14.5% [at 2.29 µM] |
| CC(C)NC(=O)/C(=N\O)c1ccccc1 | inactive |  |
| S=C(S)NCCCn1ccnc1 | 2 µM (active) |  |
| S=c1[nH]nc(CCc2ccccc2)n1Cc1ccccc1 | 7.94 µM (active) |  |
